Laboratory results as given in PubChem BioAssay (NCATS).
Unmarked numbers belong to inactive results. Records with an inconclusive call do not appear. Active and inactive are the calls of the source. Unless noted, calls come from the whole dose curve; as a rule, active = well fitted curve in the direction sought with a large enough effect; inconclusive = small, poorly fitted or top-dose-only effect, or another doubt; inactive = no such curve, though single readings can be large; an effect the other way counts as inactive or inconclusive.

test system: not listed separately; test: Cell Viability - LYMP1-002 - Assay at 16 hr (AID 948); conditions: LYMP1-002 lymphoblastoid cell viability; series mostly up to 92.2 µM; activity change, negative = cytotoxicity: at the top concentration; note: potency is the fitted concentration of half-maximal effect;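 for activity change, negative = cytotoxicity: 0% = DMSO alone and full effect = 92 µM tetraoctylammonium bromide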
Summary of the method: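 Human lymphoblastoid cells (LYMP1-002), 2500/well, were preincubated 5 hr at 37 C, then exposed to compounds for 16 hr at 37 C in complete medium. Cellular ATP was read by CellTiter-Glo luminescence after 30 min at room temperature; AC50 from Hill fits.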

Compound | Potency | activity change, negative = cytotoxicity
CCCCCCCCCCCCOS(=O)(=O)O | inactive | 
NCCNCCNCCN |  | -5.77%
[Cl][In]([Cl])[Cl] |  | 0.832%
Nc1ccc(S(=O)(=O)Nc2nccs2)cc1 |  | 0.646%
Oc1cccc(O)c1 |  | -5.57%
CCCCOC(=O)c1ccc(O)cc1 |  | -5.31%
C[C@]12C[C@H](O)[C@H]3[C@@H](CCC4=CC(=O)CC[C@@]43C)[C@@H]1CC[C@@H]2C(=O)CO |  | -9.26%
Cc1cc(CC(=O)O)n(C)c1C(=O)c1ccc(Cl)cc1 |  | -3.15%
CC1(C)[C@@H]2CC[C@@]1(C)C(=O)C2 |  | -6.66%
Cc1c(O)cccc1C(=O)N[C@@H](CSc1ccccc1)[C@H](O)CN1C[C@H]2CCCC[C@H]2C[C@H]1C(=O)NC(C)(C)C | 50.1 µM (active) | 
O=C1O[C@H]([C@@H](O)CO)C(O)=C1O |  | -1.45%
NCCNCCNCCNCCN |  | -3.95%
CN(C)CCC=C1c2ccccc2CCc2ccccc21 |  | -18.2%
O=C1c2c(O)cccc2Cc2cccc(O)c21 |  | -2.57%
Cc1cc2nc3c(=O)[nH]c(=O)nc-3n(C[C@H](O)[C@H](O)[C@H](O)CO)c2cc1C |  | -15.5%
COc1ccccc1O | inactive | 
CC12CCC(CC1)C(C)(C)O2 |  | 1.22%
NC(=O)N/N=C/c1ccc([N+](=O)[O-])o1 |  | -12.5%
NC(=O)c1ncn([C@@H]2O[C@H](CO)[C@@H](O)[C@H]2O)n1 |  | -10.7%

target: Pyruvate kinase PKM (Homo sapiens) (UniProt P14618); test: qHTS Assay for Activators of Human Muscle Pyruvate Kinase (AID 954; active = well fitted curve in the direction sought with a large enough effect, not every such curve was filed as active;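 note: 0% = uninhibited enzyme and -100% = no enzyme or full thiadiazolimine inhibition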); conditions: purified human muscle pyruvate kinase, luciferase-coupled luminescence, 1 h; series mostly up to 57.5 µM; activity change, negative = inhibition: at the top concentration
Summary of the method: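 Purified human PKM2 (0.1 nM) with 0.5 mM PEP (Km) and 0.1 mM ADP in 50 mM imidazole pH 7.2, KCl, MgCl2, 1 h at room temperature; ATP formed read by coupled luciferase luminescence. Normalized to no-enzyme/110 uM thiadiazolimine inhibition; 0.3 nM enzyme column for activation.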

Sequence of Pyruvate kinase PKM (Homo sapiens) (P14618 whole entry, looked up): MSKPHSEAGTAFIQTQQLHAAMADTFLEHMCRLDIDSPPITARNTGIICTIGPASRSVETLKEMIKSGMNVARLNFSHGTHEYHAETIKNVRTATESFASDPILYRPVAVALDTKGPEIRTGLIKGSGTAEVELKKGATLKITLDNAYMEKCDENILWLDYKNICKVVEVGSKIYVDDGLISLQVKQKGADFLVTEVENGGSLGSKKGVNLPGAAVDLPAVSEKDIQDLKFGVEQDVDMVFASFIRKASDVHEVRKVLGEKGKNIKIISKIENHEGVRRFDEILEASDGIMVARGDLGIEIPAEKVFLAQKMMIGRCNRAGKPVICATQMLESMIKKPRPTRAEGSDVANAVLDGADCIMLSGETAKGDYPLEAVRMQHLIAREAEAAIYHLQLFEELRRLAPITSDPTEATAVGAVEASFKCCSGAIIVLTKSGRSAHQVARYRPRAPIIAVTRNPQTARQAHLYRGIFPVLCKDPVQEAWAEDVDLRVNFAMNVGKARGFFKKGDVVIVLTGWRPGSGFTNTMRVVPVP

Compound | activity change, negative = inhibition
C[C@]12C[C@H](O)[C@H]3[C@@H](CCC4=CC(=O)CC[C@@]43C)[C@@H]1CC[C@@H]2C(=O)CO | -24.8%
CC(=O)OCC(=O)[C@@]1(O)CC[C@H]2[C@@H]3CCC4=CC(=O)CC[C@]4(C)[C@H]3C(=O)C[C@@]21C | -4.74%
CN(C)CCC=C1c2ccccc2CCc2ccccc21 | -13.4%
NC(=O)c1ncn([C@@H]2O[C@H](CO)[C@@H](O)[C@H]2O)n1 | -6.45%
CNCCCC1c2ccccc2C=Cc2ccccc21 | -11.4%

test system: not listed separately; test: MultiTox-Fluor Cytotoxicity Assay - LYMP1-002 - Live Cells (AID 955); conditions: LYMP1-002 lymphoblastoid live-cell protease fluorescence viability; series mostly up to 46.1 µM; viability change, negative = cytotoxic: at the top concentration; note: % is set by controls: 0 for no effect and ±100 for the full control effect
Summary of the method: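 Cytotoxicity in the human lymphoblastoid line LYMP1-002 is measured as loss of live-cell protease activity after 16 h treatment in complete culture medium. AC50 is derived from Hill-equation fits of qHTS concentration-response data.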

Compound | outcome | viability change, negative = cytotoxic
CCCCCCCCCCCCOS(=O)(=O)O | inactive | 
NCCNCCNCCN |  | -0.562%
[Cl][In]([Cl])[Cl] |  | 1.1%
Nc1ccc(S(=O)(=O)Nc2nccs2)cc1 |  | 9.18%
Oc1cccc(O)c1 |  | 9.89%
CCCCOC(=O)c1ccc(O)cc1 |  | 2.47%
C[C@]12C[C@H](O)[C@H]3[C@@H](CCC4=CC(=O)CC[C@@]43C)[C@@H]1CC[C@@H]2C(=O)CO |  | -1.34%
Cc1cc(CC(=O)O)n(C)c1C(=O)c1ccc(Cl)cc1 |  | 8.4%
CC1(C)[C@@H]2CC[C@@]1(C)C(=O)C2 |  | 5.74%
O=C1O[C@H]([C@@H](O)CO)C(O)=C1O |  | -6.45%
NCCNCCNCCNCCN |  | 5%
CN(C)CCC=C1c2ccccc2CCc2ccccc21 |  | -12.7%
O=C1c2c(O)cccc2Cc2cccc(O)c21 |  | 6.02%
COc1ccccc1O | inactive | 
CC12CCC(CC1)C(C)(C)O2 |  | 10.5%
NC(=O)N/N=C/c1ccc([N+](=O)[O-])o1 |  | -10.5%
NC(=O)c1ncn([C@@H]2O[C@H](CO)[C@@H](O)[C@H]2O)n1 |  | -14.9%

test system: not listed separately; test: MultiTox-Fluor Cytotoxicity Assay - LYMP1-002 - Dead Cells (AID 960); conditions: LYMP1-002 lymphoblastoid cells, dead-cell protease fluorescence; series mostly up to 46.1 µM; cytotoxicity (dead cells): at the top concentration;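 note: 0% = DMSO and 100% = tetraoctylammonium bromide; nearly all actives have a fitted effect of over 60% in size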
Summary of the method: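 Acute cytotoxicity in a human lymphoblastoid line is scored as rising dead-cell protease signal after 16 hr exposure at 37 C, measured fluorometrically (485/520).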

Compound | outcome | cytotoxicity (dead cells)
CCCCCCCCCCCCOS(=O)(=O)O | inactive | 
NCCNCCNCCN |  | 14.5%
[Cl][In]([Cl])[Cl] |  | 3.35%
CCCCOC(=O)c1ccc(O)cc1 |  | -0.357%
C[C@]12C[C@H](O)[C@H]3[C@@H](CCC4=CC(=O)CC[C@@]43C)[C@@H]1CC[C@@H]2C(=O)CO |  | 0.283%
Cc1cc(CC(=O)O)n(C)c1C(=O)c1ccc(Cl)cc1 |  | 21.9%
O=C1O[C@H]([C@@H](O)CO)C(O)=C1O |  | -2.1%
NCCNCCNCCNCCN |  | -12.3%
Cc1cc2nc3c(=O)[nH]c(=O)nc-3n(C[C@H](O)[C@H](O)[C@H](O)CO)c2cc1C |  | 29.9%
COc1ccccc1O | inactive | 
CC12CCC(CC1)C(C)(C)O2 |  | 0.686%
NC(=O)N/N=C/c1ccc([N+](=O)[O-])o1 |  | -0.32%
NC(=O)c1ncn([C@@H]2O[C@H](CO)[C@@H](O)[C@H]2O)n1 |  | -17.1%

test system: not listed separately; test: MultiTox-Fluor Cytotoxicity Assay - LYMP1-003 - Dead Cells (AID 961); conditions: LYMP1-003 lymphoblastoid cells, dead-cell protease fluorescence; series mostly up to 92.2 µM; cytotoxicity (dead cells): at the top concentration; note: nearly all actives have a fitted effect of over 70% in size; note: potency is the fitted concentration of half-maximal effect;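 for cytotoxicity (dead cells): 0% = DMSO and 100% = tetraoctylammonium bromide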
Summary of the method: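 LYMP1-003 human lymphoblastoid cells (2500/well) exposed to compound 16 h at 37 C in complete medium; dead-cell protease read with bis-AAF-R110 fluorescence (Ex/Em 485/520) after 60 min at room temperature. Normalized to DMSO and 15 uM tetraoctylammonium bromide; AC50 from Hill fit.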

Compound | Potency | cytotoxicity (dead cells)
CCCCCCCCCCCCOS(=O)(=O)O | inactive | 
NCCNCCNCCN |  | -4.78%
[Cl][In]([Cl])[Cl] |  | -8.2%
Nc1ccc(S(=O)(=O)Nc2nccs2)cc1 |  | -7.93%
Oc1cccc(O)c1 |  | -9.69%
CCCCOC(=O)c1ccc(O)cc1 |  | 9.37%
C[C@]12C[C@H](O)[C@H]3[C@@H](CCC4=CC(=O)CC[C@@]43C)[C@@H]1CC[C@@H]2C(=O)CO |  | -6.05%
Cc1cc(CC(=O)O)n(C)c1C(=O)c1ccc(Cl)cc1 |  | -5.21%
CC1(C)[C@@H]2CC[C@@]1(C)C(=O)C2 |  | -9.02%
Cc1c(O)cccc1C(=O)N[C@@H](CSc1ccccc1)[C@H](O)CN1C[C@H]2CCCC[C@H]2C[C@H]1C(=O)NC(C)(C)C | 50.1 µM (active) | 
O=C1O[C@H]([C@@H](O)CO)C(O)=C1O |  | -6.39%
NCCNCCNCCNCCN |  | -3.4%
O=C1c2c(O)cccc2Cc2cccc(O)c21 |  | -5.21%
Cc1cc2nc3c(=O)[nH]c(=O)nc-3n(C[C@H](O)[C@H](O)[C@H](O)CO)c2cc1C | 39.8 µM (active) | 
COc1ccccc1O | inactive | 
CC12CCC(CC1)C(C)(C)O2 |  | -3.95%
NC(=O)N/N=C/c1ccc([N+](=O)[O-])o1 |  | 4.5%
NC(=O)c1ncn([C@@H]2O[C@H](CO)[C@@H](O)[C@H]2O)n1 |  | 12.7%
